# From PubChem BioAssay
# Sampled rows, rich in hits. Any-hit rate of the full collection: about 5.2%.
# Sfp PPTase inh – qHTS Assay for Inhibitors of Bacillus subtilis Sfp phosphopantetheinyl transferase (PPTase) | Potency, µM, without a hit: largest response in the series, negative = inhibition, actives largely listed as inhibitors | Biochemical Sfp PPTase activity, qHTS | 4'-phosphopantetheinyl transferase ffp (Bacillus subtilis), Q9F4F7 | actives 3.5% (n = 310,000);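 further: the enzyme is Sfp with the accession as filed and its product quenches rhodamine fluorescence; potency means the concentration at half of the fitted maximal effect; 0% = enzyme reaction without inhibitor and -100% = no enzyme wells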
#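 Fluorescence-quenching assay: 15 nM Sfp-PPTase preincubated 15 min at room temperature with compound, then 5 uM rhodamine-CoA and 12.5 uM BHQ-2-labelled YbbR peptide added. Fluorescence (ex 525/em 598 nm) read at start and after 30 min; difference gives rate.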
# Tau fluor cs – Counterscreen qHTS for Inhibitors of Tau Fibril Formation, Fluorescence Polarization; actives 0.93% (n = 280,000); Potency, µM (titrated, usually from 57.7 µM), for the others: at the highest dose activity change, negative = decrease; tau K18 P301L Alexa594 fluorescence, heparin fibrillization; further: potency means the concentration at half of the fitted maximal effect; nearly all actives have a fitted effect of over 55% in size
#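 Human K18 P301L tau (15 uM unlabeled plus 0.24 uM Alexa 594-labeled, final) in 100 mM sodium acetate pH 7 was mixed with compound and 20 uM heparin and incubated 6 hr at 37 C.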
# Tau ThT inhib – qHTS for Inhibitors of Tau Fibril Formation, Thioflavin T Binding | Microtubule-associated protein tau (Homo sapiens), P10636 | recombinant tau K18 P301L (four-repeat tau fragment), heparin-induced fibrillization, ThT fluorescence | Potency, µM (top dose mostly 57.4 µM), inactives show at the highest dose activity, negative = inhibition, most hits filed as inhibitors | actives 2.1% (n = 270,000); further: potency means the concentration at half of the fitted maximal effect; nearly all actives have a fitted effect of over 55% in size
# Target sequence (P10636 561-689 P618L limits assumed): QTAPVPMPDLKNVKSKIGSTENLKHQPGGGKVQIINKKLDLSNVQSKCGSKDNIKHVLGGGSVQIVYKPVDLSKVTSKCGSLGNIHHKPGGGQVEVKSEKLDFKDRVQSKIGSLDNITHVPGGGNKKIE
#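 Heparin-induced fibrillization of the P301L-mutant K18 repeat-domain fragment of human tau was followed by ThT binding in quantitative high-throughput format.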
# Coupling enz – qHTS Assay for Inhibitors of Fructose-1,6-bisphosphate Aldolase from Giardia Lamblia: Coupling assay counterscreen; activity change, negative = inhibition, % at 58.2 µM, hits read low; coupling enzyme system counterscreen, AmpLite Red fluorescence; AID 2472, 2010; actives 0.67% (n = 290,000); in the data active means activity change below about -30%
#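 Compounds tested against the coupling enzymes alone at 57.5 uM final; readout was AmpLite Red fluorescence (525/598 nm) after 20 min at RT.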
# Tau FP inhib – qHTS for Inhibitors of Tau Fibril Formation, Fluorescence Polarization | K18 P301L tau heparin fibrillization, Alexa594 FP, 6 h | Microtubule-associated protein tau (Homo sapiens), P10636 | Potency, µM (top dose mostly 57.7 µM), for the others: at the top dose activity, negative = inhibition, most hits filed as inhibitors | AID 1468, 2008 | actives 0.39% (n = 280,000); further: potency means the concentration at half of the fitted maximal effect; nearly all actives have a fitted effect of over 55% in size
#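 Human tau K18 […] P301L fragment, 15 uM unlabeled plus 0.24 uM Alexa 594-labeled tau (final), with compound and 20 uM heparin in 100 mM sodium acetate pH 7; 6 hr at 37 C, then Alexa 594 FP read.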
# The depositor's hits bear a star; u = inconclusive; x = not tested or not shown; [ ] = remark or other dose. Unless noted, the call rests on the fitted dose curve; in most records, active means well fitted curve in the direction sought with a large enough effect; inconclusive means small, poorly fitted or top-dose-only effect, or another doubt; inactive means no such curve, though single readings can be large; an effect the other way counts as inactive or inconclusive. Unless noted, on the % scale 0 is the no-effect control and ±100 the full control effect.
SMILES,Sfp PPTase inh,Tau fluor cs,Tau ThT inhib,Coupling enz,Tau FP inhib
CCOc1ccc(N(CC(=O)Nc2ccccc2C(=O)NCc2ccco2)S(C)(=O)=O)cc1,10%,-16%,-8%,2,3%
O=C1N=c2ccccc2=C1c1c(O)n(-c2cccc(F)c2)[nH]c1=O,11µM*,-25%,14µM*,-29,u
CCCN(CCC)S(=O)(=O)c1ccc(N2CCCCS2(=O)=O)cc1,x,0%,0%,x,-7%
O=C1NCCN(Cc2ccc(F)cc2)C1=O,x,-1%,-3%,x,3%
COC(=O)N/N=C/c1ccc(-c2cccc(Cl)c2)o1,-24%,-25%,u,-4,0%
Clc1ccccc1-c1ccc(/C=N/Nc2nncc(-c3ccccc3)n2)o1,-9%,-27%,2µM*,-3,16%
O=C1[C@H]2[C@H]3[C@H](O)[C@H](O)C/C(=N/OC[C@@H](O)COCc4ccco4)[C@@H]3CC[C@@H]2C(=O)N1Cc1ccccc1,17%,-15%[11.6 µM],-11%[11.5 µM],1,-3%[11.6 µM]
O=C(Nc1ccc(F)cc1F)c1csc(-c2ccncc2)n1,9%,-3%,-8%,2,5%
CCSc1ncc(/C=N/Nc2ccc([N+](=O)[O-])cc2)n1C,-9%,u,0.89µM*,1,-12%
COc1ccccc1N1C(=O)CC(N(O)c2ccccc2)C1=O (stereo not given),9%,-11%,u,1,6%
Cc1cc(C)c(NC(=O)Cn2c(=O)n(CCc3ccccc3)c(=O)c3ccccc32)c(C)c1,x,-6%,-2%,x,u
O=[N+]([O-])c1cccn2cc(-c3ccc(Br)cc3)nc12,-4%,-14%,5µM*,4,10%
Cc1cccc(N(CC(=O)N(C)Cc2ccccc2)S(=O)(=O)c2ccccc2)c1C,x,-12%,-17%,x,1%
CNc1cc([N+](=O)[O-])ccc1N/C=C/C(=O)c1ccc2c(c1)OCO2,u,-27%,3.5µM*,1,8%
COc1cccc(N2CCN(C(=O)/C=C/c3ccco3)CC2)c1,8.9µM*,-1%,-14%,-19,8%
CCOC(=O)c1nnc(-c2ccc(C)cc2)nc1Sc1ccccc1Cl,3%,-13%,u,-10,-7%
Cc1cccc(-n2nc3c(c2NC(=O)CCCl)CSC3)c1,45µM*,x,x,1,x
COc1ccc(OC)c(NC(=O)Nc2cccc(OCc3cc(=O)n4cc(C)ccc4n3)c2)c1,x,13µM*[quencher],u,x,u
CN(C)c1ccc(NC(=S)c2ccc3ccccc3n2)cc1,7.1µM*,x,x,-3,x
CN(C)/C=C1/NC(=S)NC1=O,79µM*,-11%,-11%,-3,-1%
O=C(c1cc(C(F)(F)F)cc(C(F)(F)F)c1)N1CCC2(CC1)CCN(c1ccccc1)CC2,17%,x,x,-1,x
COc1ccccc1N(CC(=O)Nc1ccccc1F)S(C)(=O)=O,x,-3%,7%,x,-7%
CNc1oc(C)nc1S(=O)(=O)c1ccccc1,32µM*,-20%,u,-1,u
CCOC(=O)C1(Cc2cccc(OC)c2)CCN(C2CCOCC2)CC1,0%,-82%,13µM*,0,-18%
CCCN1C(=O)/C(=C\c2nc3ccccc3c(=O)[nH]2)c2ccccc21,u,-20%,22µM*,2,1%
SMILES,Sfp PPTase inh,Tau fluor cs,Tau ThT inhib,Coupling enz,Tau FP inhib
CC1CC(C)CN(CCOCCSc2ccccc2)C1 (stereo not given),-20%,-6%,-3%,2,-5%
CC(C)(C)c1ccc(S(=O)(=O)/C=C\C#N)cc1,45µM*,-16%,u,0,u
C=CCN1C(=O)/C(=C2/Sc3ccccc3N2CC)SC1=S,6%,x,x,2,x
COc1ccc(NC(=O)Cn2c(=O)c3cccn3c3ccccc32)cc1,x,u,-9%,x,18µM*
O=C1/C(=C/c2cccs2)SC(=S)N1c1ccccc1,11%,-8%,-7%,-2,-4%
CC1=CC(c2ccc(Cl)cc2)n2nc(NC(=O)c3ccccc3)nc2N1 (stereo not given),-8%,-6%,-10%,-10,-3%
COC(=O)C1=C(C(=O)OC)[C@@H]2N(C)c3ccccc3[C@@]23C[C@@H](C(=O)OC)N(C(=O)CC(C)C)C3=N1,u,-22%[11.6 µM],-11%[11.5 µM],-1,-3%[11.6 µM]
Brc1ccc(-c2nn3c(-c4ccco4)nnc3s2)o1,20µM*,-4%,u,4,0%
Cc1ccc(/C=C(\CCC(=O)O)c2nc3ccccc3s2)cc1[N+](=O)[O-],-2%,11%,u,1,6%
c1nc2nc(Nc3ccc(N4CCOCC4)cc3)nc(NC3CCCCC3)c2[nH]1,u,x,x,-5,x
Cc1cc2cc(C(c3nnnn3Cc3ccccc3)N3CCc4ccccc43)c(=O)[nH]c2cc1C (stereo not given),35µM*,-30%,16µM*,-45*,u
O=C1ON=C(c2ccccc2)/C1=C/c1ccccc1,45µM*,x,x,7,x
O=C1c2sc3nc4n(c(=O)c3c2CCC1Br)CCCCC4 (stereo not given),20µM*,u,u,-62*,u
Cc1cc(-c2ccccc2)nc(N/N=C/c2ccc([N+](=O)[O-])cc2)n1,-14%,u,7.1µM*,0,-12%
